# ELG1 DNA repair: blocks ELG1-dependent DNA repair in HEK293T cells; Potency, µM (doses to about 46.1 µM), inactives show at the highest dose activity change, negative = inhibition, hits mostly inhibitors; hit rate 2.3% among 330,000; HEK293T ELG1-luciferase reporter, luminescence, 16 h; DNA damage induced by 5-fluorouridine; AID 504467; note: % is set by controls: 0 for no effect and ±100 for the full control effect; nearly all actives have a fitted effect of over 55% in size
#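 Reporter activity after DNA damage by 5-fluorouridine is monitored. Compound-treated cells incubate 16 hr at 37 °C, then ONE-Glo is added for 30 min before luminescence reading.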
# FLuc modulator: counter-screen for miR-21 project: firefly luciferase inhibitors or activators. purified FLuc, Km substrates, luminescence inhibition. Potency, µM (doses to about 57.5 µM), inactives show at the highest dose activity change, negative = inhibition, actives largely listed as inhibitors. hit rate 6.9% among 360,000. AID 588342;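 note: plate controls were vehicle for no effect and reference inhibitor for full effect; nearly all actives have a fitted effect of over 55% in size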
# Target sequence (P08659 whole entry, looked up): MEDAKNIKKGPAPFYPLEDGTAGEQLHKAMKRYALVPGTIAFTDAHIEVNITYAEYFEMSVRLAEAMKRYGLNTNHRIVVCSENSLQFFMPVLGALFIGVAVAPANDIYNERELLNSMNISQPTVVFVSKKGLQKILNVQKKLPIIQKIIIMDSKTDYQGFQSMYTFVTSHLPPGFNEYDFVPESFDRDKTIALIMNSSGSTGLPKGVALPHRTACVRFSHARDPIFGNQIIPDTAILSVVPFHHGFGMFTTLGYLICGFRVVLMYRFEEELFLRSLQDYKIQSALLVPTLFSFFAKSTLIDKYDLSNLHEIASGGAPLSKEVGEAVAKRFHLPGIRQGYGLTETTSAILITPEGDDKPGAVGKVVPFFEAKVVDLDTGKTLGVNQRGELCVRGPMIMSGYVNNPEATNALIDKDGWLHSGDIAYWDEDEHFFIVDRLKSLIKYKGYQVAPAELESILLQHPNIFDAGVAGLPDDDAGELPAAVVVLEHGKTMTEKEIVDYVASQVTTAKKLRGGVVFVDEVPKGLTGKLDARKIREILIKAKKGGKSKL
#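 Purified P. pyralis luciferase, 10 nM final, with Km-level 10 uM D-luciferin and 10 uM ATP in 50 mM Tris acetate pH 7.5, 10 mM Mg acetate, 0.01% Tween-20, 0.05% BSA; 6-point qHTS titration about 60 µM downward; luminescence read.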
# SMN2 splice up: enhancers of SMN2 splice variant expression; hit rate 2.8% among 210,000; HEK293 SMN2-luciferase splicing reporter, luminescence, 30-36 h; Potency, µM (series often up to 46.1 µM), for inactives: at the highest dose activity change, positive = activation, usual class: activators; note: % of control where 0% means no effect; nearly all actives have a fitted effect of over 55% in size
#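 HEK293 cells carry an SMN2 […]–luciferase reporter in which exon 7 inclusion puts luciferase in frame. Cells were plated 10-12 h before compound addition, then incubated 30-36 h at 37C. ONE-Glo luminescence was read; sodium butyrate at 4.5 mM final served as control.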
# Rab9 promoter act: activates the Rab9 promoter; AID 485297; hit rate 2.8% among 320,000; Potency, µM (titrated, usually from 9.22 µM), for inactives: at the highest dose activation, negative = inhibition, actives largely listed as activators; Huh7 Rab9 promoter-luciferase reporter, luminescence, 24 h; note: % of control where 0% means no effect; nearly all actives have a fitted effect of over 60% in size
#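 Measured in stably transfected Huh7 cells bearing a Rab9 promoter–luciferase construct: 24 h compound treatment at 37 °C, followed by luminescence detection.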
# ELG1 genotox: genotoxicity induction in ELG1-luciferase HEK293T cells. HEK293T ELG1-luciferase reporter, luminescence, 16 h. hit rate 1.3% among 330,000. Potency, µM (titrated, usually from 46 µM), for the others: at the highest dose activity change, positive = activation, actives largely listed as activators; note: % of control where 0% means no effect; nearly all actives have a fitted effect of over 60% in size
#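 ELG1-luciferase HEK293T cells, 2,000/well; compound pinned in; 16 hr, 37 °C, 5% CO2; ONE-Glo, 30 min RT; luminescence on CCD imager.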
# NPC1 promoter act: activates the NPC1 promoter; Huh7 NPC1 promoter luciferase reporter, 24 h; Potency, µM (series often up to 9.22 µM), inactives show at the top dose activation, most hits filed as activators; hit rate 2.4% among 320,000; AID 485313; note: % of control where 0% means no effect; nearly all actives have a fitted effect of over 60% in size
#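 Luminescence read-out of NPC1 promoter-driven luciferase in stably transfected Huh7 cells; compounds delivered in DMSO and left 24 h at 37C, 5% CO2, qHTS titration format.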
# Active calls of the source: *; ? = inconclusive; · = no result shown; [ ] = remark or other dose. Only some compounds are listed: those with a hit (about 9.4% of all), similar ones and a draw of the others. Calls come from the whole dose curve; as a rule, active = well fitted curve in the direction sought with a large enough effect; inconclusive = small, poorly fitted or top-dose-only effect, or another doubt; inactive = no such curve, though single readings can be large; an effect the other way counts as inactive or inconclusive. Potency is the fitted concentration of half-maximal effect.
SMILES,ELG1 DNA repair,FLuc modulator,SMN2 splice up,Rab9 promoter act,ELG1 genotox,NPC1 promoter act
CC(=O)Nc1nnc(/C=C/c2cccc([N+](=O)[O-])c2)s1,4%,5%,·,20%,1%,10%
COc1ccc(CNc2ccc3c(c2)ncn3C)cc1OC,-2%,1%,·,15%,9%,-14%
Nc1nn2c(-c3ccccc3)cc(=O)[nH]c2c1N=Nc1ccc(O)cc1,?,6.7µM*,-44%,-1%[1.84 µM],-11%,-2%
COc1cccc(-c2nc(SCC(=O)NC3CCCC3)c(-c3ccc(F)cc3)[nH]2)c1,·,-3%,-23%,·,·,·
CCCCOc1ccc(-c2nnc(-c3ccncc3)o2)cc1,?,12µM*,·,4µM*,?,?
COc1ccc(C(=O)N2CCCCC2CCN2CCOCC2)cc1 (configuration not stated),·,-1%,5%,·,·,·
CC(=O)Nc1c(C)nn(-c2ccccc2)c1N1CCC(C(=O)Nc2cccc(C(F)(F)F)c2)CC1,·,0%,·,·,·,·
COc1ccc(/C=C/C(=O)Oc2ccc(/C=N/NC(=O)COc3c(C)cccc3C)cc2)cc1,10%,0%,?,-7%,21%,-2%
COc1ccccc1N1C(=O)S/C(=C\c2ccc(C)s2)C1=O,?,-21%,·,3.5µM*,?,?
CCOC(=O)C1CCN(C(=O)c2sc3ncnc(N4CCC(C)CC4)c3c2C)CC1,23µM*,-2%,-24%,-5%,1%,-3%
COc1ccc(OC)c(-c2csc(-c3c(N)c(C(=O)c4ccc(Cl)cc4)n4ccccc34)n2)c1,·,2%,1%,·,·,·
COc1ccc(S(=O)(=O)NCCc2csc3nc(-c4ccc(OC)c(OC)c4)nn23)cc1C,·,-14%,·,·,·,·
COC(=O)c1cc(C)[nH]c2c(C)cc3nc4ccccc4c3c12,18µM*,-9%,·,0%,-10%,2%
CCNCc1nc2cc(OC)c(OC)cc2c(=O)[nH]1,-2%,-1%,41%,-2%,1%,0%
Cc1sc2ncn(CC(=O)Nc3cccc(C(F)(F)F)c3)c(=O)c2c1S(=O)(=O)N1CCN(C)CC1,·,0%,15%,·,·,·
CCC/C=C(\CCC)C(NS(C)(=O)=O)c1ccccc1 (configuration not stated),·,·,0%,·,·,·
COc1ccc(C2c3cc(OC)c(OC)cc3Cc3c4cc(OC)c(OC)cc4cc[n+]32)cc1OC (configuration not stated),·,·,-21%,·,·,·
CCc1nnc(N/N=C/c2ccccc2F)n1N,-28%,5%,-36%,11%,0%,5%
COc1ccc(CCNC(=O)c2cnc3sc(N4CCOCC4)nn3c2=O)cc1,·,-9%,-6%,·,·,·
CC1CCc2nc(N)c(C#N)c(-c3ccncc3)c2C1 (configuration not stated),2%,0%,7%,3%,2%,5%
Cc1cccc(N2CCN(C(=O)c3cnn(-c4ccccc4)c3C3CCN(C(=O)OC(C)(C)C)CC3)CC2)c1C,·,0%,·,·,·,·
Cc1ccc(NC(=O)Cn2c(=O)n(CCC(=O)NCc3ccccc3Cl)c(=O)c3ccccc32)cc1,·,-2%,20%,·,·,·
Cc1cccc(C(=O)NC(=O)Nc2ccc(-n3nc(C(F)(F)F)cc3C(F)(F)F)cc2)c1,·,2%,3%,·,·,·
COc1ccc(/C=C2\SC(N3CCCCC3)=NC2=O)cc1,?,11µM*,·,?,10%,?
CCn1c(NCc2ccc(OC)cc2)nc2ccccc21,?,?,·,7%,11%,1%
SMILES,ELG1 DNA repair,FLuc modulator,SMN2 splice up,Rab9 promoter act,ELG1 genotox,NPC1 promoter act
CSc1ncc(C(=O)Nc2cc(Cl)ccc2C)c(-c2ccccc2)n1,·,-7%,·,·,·,·
O=S(=O)(Nc1ccc(Cl)cc1)c1cccc2cccnc12,3%,1%,·,0%,-5%,-1%
Oc1nc(Nc2ccccc2)sc1/C=C1\C=Nc2ccccc21,?,19µM*,·,2.8µM*,?,4µM*
O=C(NCc1ccc2c(c1)OCO2)c1cc(-c2ccccc2)c(N2CCOCC2)s1,18µM*,0%,·,-6%,-8%,-1%
COc1ccc(CN2CCN(C(=O)c3ccc4nc(N5CCOCC5)sc4c3)CC2)c(OC)c1OC,21µM*,1%,-21%,-1%,-8%,-4%
Cc1cc(CN(C)C(=O)c2ccc3nc(Cc4ccccc4F)oc3c2)n[nH]1,8%,1%,·,5%,3%,18%
Nn1c(-c2cccs2)nc2sc3c(c2c1=O)CCCC3,?,2.4µM*,6.3µM*,6.3µM*,2.3µM*,1%
O=C(Nc1cccc(F)c1)[C@H](CSCc1ccccc1)N1Cc2ccccc2C1=O,·,-4%,-3%,·,·,·
COc1cccc(CNC(=O)CCc2c(C)nn(-c3ccc(N4CCOCC4)nn3)c2C)c1,·,4%,·,·,·,·
COc1ccc(C(=O)N/N=C/C(=O)c2ccccc2)cc1,?,1.5µM*,·,?,10µM*,2.5µM*
CCN(C[C@H]1N[C@@](CC)(C(=O)OC)[C@H]2C(=O)N(Cc3ccccc3)C(=O)[C@@H]12)C(=O)c1ccccc1,21µM*,·,·,·,-8%,·
CCC(=O)Nc1ccc2c(c1)ncn2-c1ccc(C)cc1,?,8.5µM*,8.9µM*,2.5µM*,?,2.2µM*
Cc1ccc(-c2onc3ccc(C=O)cc23)cc1,?,?,?,?,5.2µM*,?
COC(=O)c1c(NC(=O)Cc2coc3cc(C)ccc23)sc2c1CCCC2,·,-15%,7%,·,·,·
CN1CCN(c2ccc(NC(=O)CSc3ccccc3)cc2F)CC1,?,11µM*,11µM*,1.4µM*,2.1µM*,1.8µM*
COc1ccc(/C=C2\SC(=O)N(CCCC(=O)Nc3cc(Cl)ccc3C(=O)O)C2=O)cc1,2.1µM*,·,·,·,-9%,·
CCOC(=O)Cn1cnc2c(sc3nc(C)cc(C)c32)c1=O,?,12µM*,·,?,?,?
COc1ccccc1/C=N/Nc1cc(C)nc(N2CCOCC2)n1,1%,13µM*,·,0%,-3%,4%
C=CCNC(=O)c1ccc(-c2ccc([N+](=O)[O-])cc2)o1,?,?,15%,9%,7%,8%
O=C(c1ccc(Br)o1)N1CCN(C/C=C/c2ccccc2)CC1,-16%,-1%,-14%,4%,-1%,1%
CCC(=O)C1CCCN(C(=O)CCc2nnc(-c3ccc(C(C)=O)s3)o2)C1 (configuration not stated),?,11µM*,·,?,?,?
CCOC(=O)c1sc(-c2ccc(OC)cc2)cc1NC(C)=O,?,-15%,16µM*,22%,4%,26%
COc1ccc(-c2nsc3c(N4CCCCC4C)ncnc23)cc1 (configuration not stated),?,0.34µM*,-73%,-44%,-9%,-29%
COC(=O)c1ccc(OCC(=O)c2ccc(O)cc2O)cc1,?,6.7µM*,-7%,4%,10%,?

# Screens (PubChem)
